How the values were obtained:
[1] = system: Human papillomavirus type 1a protein E7 (residues 44-93); test: small molecules binding HPV E7 44-93 – biochemical, small-molecule microarray, residues 44-93, 635 nm fluorescence, primary screen (AID 1108); settings: fluorescence 635 nm, higher = more signal;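 also: E7 fragment applied at 1 µg/mL in TBST for 1 h at 4 C; score combines spot fluorescence with its signal to noise ratio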
[2] = hepatitis C replication reporter changes, two-sided – Huh7 cells, luciferase reporter, HCV replication inhibitor project, primary screen (AID 1109); settings: Huh7 HCV replicon luciferase reporter, 48 h; higher = more signal;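 also: huh7 hepatoma cells harbouring a luciferase neomycin HCV replicon reporter; luciferase luminescence as measure of HCV replicon replication; test concentration not given here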
[3] = molecular target: Left-right determination factor 2 (Homo sapiens) (UniProt O00292); test: small molecules binding LEFTY2 protein – biochemical, small-molecule microarray, 635 nm fluorescence scan, primary screen (AID 1110); settings: higher = more signal
Chain of Left-right determination factor 2 (Homo sapiens) (O00292 whole entry, looked up): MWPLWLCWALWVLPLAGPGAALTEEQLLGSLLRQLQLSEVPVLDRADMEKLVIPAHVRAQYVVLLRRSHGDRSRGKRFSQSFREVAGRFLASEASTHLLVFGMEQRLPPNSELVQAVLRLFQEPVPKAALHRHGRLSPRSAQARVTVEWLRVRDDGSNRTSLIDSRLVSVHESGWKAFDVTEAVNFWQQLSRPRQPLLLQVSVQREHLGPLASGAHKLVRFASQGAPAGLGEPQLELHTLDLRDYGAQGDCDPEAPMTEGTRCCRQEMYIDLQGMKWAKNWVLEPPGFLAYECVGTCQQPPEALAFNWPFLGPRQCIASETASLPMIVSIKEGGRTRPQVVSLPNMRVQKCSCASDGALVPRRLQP

[4] = molecular target: Calmodulin-1 (Homo sapiens) (UniProt P0DP23); test: small molecules binding calmodulin-1 with EGTA – biochemical, small-molecule microarray, Cy5-labelled CALM1, profiling panel (AID 1111); settings: Cy5-CALM1 binding fluorescence, higher = more signal;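 also: labelled calmodulin applied in Tris saline Tween buffer holding calcium plus EGTA and DTT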
[5] = molecular target: Calmodulin-1 (Homo sapiens) (UniProt P0DP23); test: small molecules binding Ca-loaded calmodulin-1 – biochemical, small-molecule microarray, Cy5-labelled CALM1, plus calcium, artefact control for SMM control-protein annotation, profiling panel (AID 1112); settings: Cy5-CALM1 binding fluorescence, higher = more signal;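 also: score merges spot fluorescence with signal to noise from triplicate slides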
[6] = probe aWnt5a binding to arrayed compounds – biochemical, biotinylated probe, 635/667 nm fluorescence, primary screen (AID 1113); settings: small-molecule microarray, higher = more signal;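 also: score merges 667 nm fluorescence intensity with signal-to-noise per printed feature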
[7] = probe aShh binding to arrayed compounds – biochemical, biotinylated probe, 635/667 nm fluorescence, primary screen (AID 1114); settings: small-molecule microarray, higher = more signal;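 also: probe is biotin-labelled aShh protein from a stem cell growth factor screen; measures binding of labelled protein to compounds printed on the slide; score merges feature fluorescence at 667 nm with signal-to-noise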
[8] = probe aNog binding to arrayed compounds – biochemical, biotinylated probe, 635/667 nm fluorescence, primary screen (AID 1115); settings: small-molecule microarray, higher = more signal;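 also: probe is biotinylated aNog protein used at 0.15 µg/mL for 1 h at 4 C; z-score combines 667 nm fluorescence of each spot with its signal to noise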
[9] = molecular target: Torsin-1A-interacting protein 1 (Homo sapiens) (UniProt Q5JTV8); test: compound microarray binding of lysate hLAP1 – cell lysate, small-molecule microarray, COS7 lysate, 635/667 nm fluorescence, primary screen (AID 1116); settings: 635 nm fluorescence, higher = more signal
Chain of Torsin-1A-interacting protein 1 (Homo sapiens) (Q5JTV8 whole entry, looked up): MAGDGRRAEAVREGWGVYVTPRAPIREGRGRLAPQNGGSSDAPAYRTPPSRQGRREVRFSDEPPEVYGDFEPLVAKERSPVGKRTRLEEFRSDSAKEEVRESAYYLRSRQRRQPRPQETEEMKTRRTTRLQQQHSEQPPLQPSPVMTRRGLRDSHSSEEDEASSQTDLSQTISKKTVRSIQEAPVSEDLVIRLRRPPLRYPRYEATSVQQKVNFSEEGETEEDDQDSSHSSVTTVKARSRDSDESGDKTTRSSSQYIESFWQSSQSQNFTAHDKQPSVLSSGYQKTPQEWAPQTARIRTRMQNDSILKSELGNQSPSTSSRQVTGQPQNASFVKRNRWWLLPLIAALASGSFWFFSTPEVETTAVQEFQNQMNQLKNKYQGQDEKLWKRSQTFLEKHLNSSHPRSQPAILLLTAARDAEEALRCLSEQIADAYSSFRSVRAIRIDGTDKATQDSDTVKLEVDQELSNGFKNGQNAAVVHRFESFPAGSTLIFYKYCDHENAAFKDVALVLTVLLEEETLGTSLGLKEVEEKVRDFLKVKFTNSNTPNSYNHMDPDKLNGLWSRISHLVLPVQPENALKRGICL

[10] = molecular target: Alpha-bungarotoxin (Bungarus multicinctus) (UniProt P60615); test: compounds binding labelled alpha-BTX control protein – biochemical, small-molecule microarray, Alexa647 label, 635/667 nm fluorescence, artefact control for SMM control protein annotation, profiling panel (AID 1117); settings: alpha-BTX-A647 binding fluorescence, higher = more signal
Chain of Alpha-bungarotoxin (Bungarus multicinctus) (P60615 whole entry, looked up): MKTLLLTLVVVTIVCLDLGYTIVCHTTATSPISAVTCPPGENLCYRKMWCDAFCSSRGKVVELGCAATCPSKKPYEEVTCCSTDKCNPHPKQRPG

Row | SMILES | composite z-score [1] | z-score [2] | composite z-score [3] | composite z-score [4] | composite z-score [5] | composite z-score [6] | composite z-score [7] | composite z-score [8] | composite z-score [9] | composite z-score [10]
1 | COc1ccc(COC(=O)NN=C2C[C@@H](O)[C@@H](O)[C@@H]3[C@@H]4C(=O)N(Cc5ccccc5)C(=O)[C@@H]4CC[C@@H]23)cc1 | 0.183 | 0.605 | 0.379 | -0.234 | -0.515 | -0.128 | 0.0278 | -0.216 | 0.0762 | -0.125
2 | COc1ccc(COC(=O)NN=C2C[C@@H](O)[C@@H](O)[C@@H]3[C@@H]4C(=O)N(C[C@@H]5CCCO5)C(=O)[C@@H]4CC[C@H]23)cc1 | -0.491 | -0.186 | -0.34 | -0.325 | 0.237 | 0.0162 | -0.138 | -0.103 | 0.656 | 0.418
3 | CO[C@H]1COC(=O)[C@H](CCSC)NC(=O)CC=C[C@@H](C)[C@H](OC)COC(=O)[C@@H](OCc2ccccc2)C=C[C@@H]1C | 0.176 | -1.4 | 0.753 | -0.841 | -1.69 | -0.159 | -0.221 | -0.483 | 0.0829 | -0.531
4 | O=C1[C@H]2CCn3c(=O)n(-c4ccccc4)c(=O)n3[C@H]2[C@H](O)[C@@H]2O[C@H]12 | -0.453 | -0.687 | 0.33 | -0.14 | -0.391 | -0.247 | -0.124 | -0.0428 | 0.085 | 0.658
5 | CCOC(=O)[C@H](CC(C)C)NC(=O)CCC1CC(OC(=O)NCCc2ccc(F)cc2)CC2(CCCC(COC(=O)NCc3cccc(C(F)(F)F)c3)O2)O1 (stereo not given in full) | 1.38 | -0.0709 | 0.605 | -0.134 | -0.448 | -0.129 | -0.154 | 0.28 | 0.274 | 0.342
6 | CC(C)=NO[C@H](C)c1cn([C@@H]2COC[C@H]2O)nn1 | 0.427 | 0.78 | 0.48 | -0.312 | -0.956 | -0.169 | -0.138 | -0.216 | 0.26 | 0.159
7 | C#CCCCON=C1C[C@@H](O)[C@@H](O)[C@@H]2[C@@H]3C(=O)N(CC)C(=O)[C@@H]3CC[C@H]12 | 0.51 | -0.0718 | 0.278 | -0.0398 | -0.304 | -0.089 | -0.307 | -0.353 | 0.779 | 0.573
8 | CSCC[C@@H]1NC(=O)CC=C[C@@H](C)COC(=O)[C@H](C)COC1=O | -1.63 | 0.894 | 1.71 | -2.28 | -3.17 | -0.286 | -0.0035 | -0.321 | 0.443 | -1.96
9 | CC(C)=NOC(C)CN1CCCCc2nc(C)c(C)cc21 (stereo not given) | 0.103 | -0.594 | 0.576 | -0.254 | -0.66 | -0.113 | -0.0769 | -0.198 | 0.605 | -0.265
10 | CCOC(=O)NN=C1C[C@@H](O)[C@@H](O)[C@@H]2[C@@H]3C(=O)N(C[C@@H]4CCCO4)C(=O)[C@@H]3CC[C@H]12 | 0.463 | -0.0078 | 0.828 | -0.47 | -0.593 | -0.169 | -0.0146 | -0.166 | 0.998 | -0.213
11 | CO[C@H]1COC(=O)CC=C[C@@H](C)COC(=O)[C@H]2CCCN2C(=O)CC=C[C@H]1C | -0.858 | -0.0849 | 1.48 | -1.05 | -1.72 | -0.0721 | 0.684 | -0.542 | 1.03 | -1.25
12 | CCCNC(=O)OC[C@H]1O[C@H](CCON=C2C[C@@H](O)[C@@H](O)[C@@H]3[C@@H]4C(=O)N(CC)C(=O)[C@@H]4CC[C@@H]23)C=C[C@@H]1Oc1ccc(OC)cc1 | 0.938 | -1.33 | 0.928 | 0.0716 | -0.795 | -0.141 | 0.531 | 0.084 | -0.0137 | 0.512

Reference: PubChem BioAssay
